About 83,000 compounds went through this panel and 20% of them were active in at least one assay; those are over-represented in the sample as a whole.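 Treatment: one concentration, 48 hours, 96-well format. Scoring: percent growth, with anything below 10 considered active.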 Calls of active or inactive are those of the source.
Assays:
Assay in all cases: NCI-60 one-dose screen, 48 h (100 = growth as untreated, 0 = no growth, -100 = all killed)
Conditions in all cases: 10 µM unless noted
NCI-H23 lung = tested on: NCI-H23 lung
NCI-H226 lung = tested on: NCI-H226 lung
NCI-H322M lung = tested on: NCI-H322M lung
HOP-62 NSCLC = tested on: HOP-62 NSCLC
NCI-H460 lung = tested on: NCI-H460 lung
HOP-92 NSCLC = tested on: HOP-92 NSCLC
NCI-H522 lung = tested on: NCI-H522 lung
A549/ATCC NSCLC = tested on: A549/ATCC NSCLC
COLO 205 colon = tested on: COLO 205 colon
DU-145 prostate = tested on: DU-145 prostate
K-562 leukemia = tested on: K-562 leukemia
MALME-3M melanoma = tested on: MALME-3M melanoma
MDA-MB-231 breast = tested on: MDA-MB-231 breast
RXF 393 renal = tested on: RXF 393 renal
SF-268 CNS = tested on: SF-268 CNS
SF-295 CNS = tested on: SF-295 CNS
SF-539 CNS = tested on: SF-539 CNS
UACC-257 melanoma = tested on: UACC-257 melanoma
M14 melanoma = tested on: M14 melanoma
786-0 renal = tested on: 786-0 renal

Measured: growth

COc1ccc(CCn2cncc2-c2c[nH]c3ccccc23)cc1
inactive: NCI-H23 lung 82% | NCI-H226 lung 81.3% | NCI-H322M lung 92.8% | HOP-62 NSCLC 72.8% | NCI-H460 lung 92.5% | HOP-92 NSCLC 60.7% | NCI-H522 lung 83.7% | A549/ATCC NSCLC 99.2% | COLO 205 colon 96.9% | DU-145 prostate 102% | K-562 leukemia 87% | MALME-3M melanoma 90.8% | MDA-MB-231 breast 74.5% | RXF 393 renal 87.8% | SF-268 CNS 80.9% | SF-295 CNS 74.1% | SF-539 CNS 93.4% | UACC-257 melanoma 102% | M14 melanoma 92.6%

COc1ccc(C(C)=O)c(OC)c1
inactive: NCI-H23 lung 105% | NCI-H226 lung 95.1% | NCI-H322M lung 124% | HOP-62 NSCLC 103% | NCI-H460 lung 115% | HOP-92 NSCLC 75.5% | NCI-H522 lung 89.9% | 786-0 renal 103% | COLO 205 colon 113% | DU-145 prostate 113% | K-562 leukemia 118% | MALME-3M melanoma 110% | MDA-MB-231 breast 102% | RXF 393 renal 117% | SF-268 CNS 111% | SF-295 CNS 110% | SF-539 CNS 103% | UACC-257 melanoma 97.8% | M14 melanoma 108%

CC1(C)c2[nH]c3ccccc3c2C[C@]2(C)[C@H]3C(=O)C=C4[C@@H]5C[C@@](C)(C(N)=O)CC[C@]5(C)CC[C@@]4(C)[C@]3(C)CC[C@@H]12
inactive: NCI-H23 lung 72.5% | NCI-H226 lung 73.2% | NCI-H322M lung 66.4% | HOP-62 NSCLC 85.3% | NCI-H460 lung 69.4% | HOP-92 NSCLC 55.4% | NCI-H522 lung 68.7% | 786-0 renal 75% | COLO 205 colon 46.7% | DU-145 prostate 92.2% | K-562 leukemia 31.3% | MALME-3M melanoma 79.3% | MDA-MB-231 breast 74.1% | RXF 393 renal 70.5% | SF-268 CNS 69.1% | SF-295 CNS 82.9% | SF-539 CNS 92.8% | UACC-257 melanoma 83.2% | M14 melanoma 80.2%

COc1cc2oc(-c3cccc(C(=O)Nc4ccccc4)c3)cc(=O)c2c(O)c1OC
active: HOP-62 NSCLC 8.89% | HOP-92 NSCLC 5.28%
inactive: NCI-H23 lung 86.9% | NCI-H226 lung 73.2% | NCI-H322M lung 66.4% | NCI-H460 lung 33.7% | NCI-H522 lung 91.3% | 786-0 renal 31.5% | COLO 205 colon 92.3% | DU-145 prostate 65.6% | K-562 leukemia 97.1% | MALME-3M melanoma 64.5% | MDA-MB-231 breast 76.3% | RXF 393 renal 56.5% | SF-268 CNS 37% | SF-295 CNS 70% | SF-539 CNS 19.4% | UACC-257 melanoma 84.3% | M14 melanoma 83.7%

CCOC(=O)CSc1nc2ccccc2c(=O)n1Cc1ccc(S(N)(=O)=O)cc1
inactive: NCI-H23 lung 98% | NCI-H226 lung 100% | NCI-H322M lung 99.7% | HOP-62 NSCLC 95.5% | NCI-H460 lung 101% | HOP-92 NSCLC 94.6% | NCI-H522 lung 91.3% | 786-0 renal 104% | COLO 205 colon 106% | DU-145 prostate 113% | K-562 leukemia 97.1% | MALME-3M melanoma 105% | MDA-MB-231 breast 101% | RXF 393 renal 98.4% | SF-268 CNS 99.2% | SF-295 CNS 99.4% | SF-539 CNS 97.7% | UACC-257 melanoma 101% | M14 melanoma 97%

O=C1Nc2cc(-c3ccc(NC(=O)c4ccccc4)cc3)ccc2/C1=C/c1ccc[nH]1
inactive: NCI-H23 lung 66.7% | NCI-H226 lung 90.6% | NCI-H322M lung 94.1% | HOP-62 NSCLC 104% | NCI-H460 lung 83.4% | HOP-92 NSCLC 115% | NCI-H522 lung 92.2% | 786-0 renal 107% | COLO 205 colon 118% | DU-145 prostate 98.9% | K-562 leukemia 95.1% | MALME-3M melanoma 102% | MDA-MB-231 breast 90% | RXF 393 renal 111% | SF-268 CNS 101% | SF-295 CNS 106% | SF-539 CNS 98% | UACC-257 melanoma 110% | M14 melanoma 105%

S=c1cc(S)c2cc(Br)ccc2[nH]1
inactive: NCI-H23 lung 81.5% | NCI-H226 lung 83.9% | NCI-H322M lung 91.1% | HOP-62 NSCLC 85.9% | NCI-H460 lung 99.4% | HOP-92 NSCLC 88.5% | NCI-H522 lung 68.1% | 786-0 renal 104% | COLO 205 colon 98.8% | DU-145 prostate 105% | K-562 leukemia 94.9% | MALME-3M melanoma 98.4% | MDA-MB-231 breast 81.5% | RXF 393 renal 111% | SF-268 CNS 99% | SF-295 CNS 100% | SF-539 CNS 97.7% | UACC-257 melanoma 87.1% | M14 melanoma 90%

Fc1ccc2c(-c3cncn3CCc3ccccc3)c[nH]c2c1
inactive: NCI-H23 lung 86.2% | NCI-H226 lung 75.9% | NCI-H322M lung 91.8% | HOP-62 NSCLC 87.4% | NCI-H460 lung 92.7% | HOP-92 NSCLC 65% | NCI-H522 lung 82% | A549/ATCC NSCLC 87% | COLO 205 colon 101% | DU-145 prostate 104% | K-562 leukemia 74.6% | MALME-3M melanoma 91.4% | MDA-MB-231 breast 87.8% | RXF 393 renal 79.6% | SF-268 CNS 83.9% | SF-295 CNS 83.5% | SF-539 CNS 94.6% | UACC-257 melanoma 94.6% | M14 melanoma 90.8%

CCOC(=O)c1cc(C#N)n2ccc3ccccc3c12
inactive: NCI-H23 lung 94.7% | NCI-H226 lung 97.5% | NCI-H322M lung 98.1% | HOP-62 NSCLC 105% | NCI-H460 lung 100% | HOP-92 NSCLC 93.5% | NCI-H522 lung 92.2% | A549/ATCC NSCLC 98.8% | COLO 205 colon 112% | DU-145 prostate 103% | K-562 leukemia 106% | MALME-3M melanoma 104% | MDA-MB-231 breast 102% | RXF 393 renal 98.9% | SF-268 CNS 94.2% | SF-295 CNS 96.5% | SF-539 CNS 98.7% | UACC-257 melanoma 104% | M14 melanoma 108%

CC(C)N1C(=O)S/C(=C2/SC(=O)N(C(C)C)C2=O)C1=O
inactive: NCI-H23 lung 93.8% | NCI-H226 lung 102% | NCI-H322M lung 93.4% | HOP-62 NSCLC 111% | NCI-H460 lung 102% | HOP-92 NSCLC 74.6% | NCI-H522 lung 89.9% | A549/ATCC NSCLC 101% | COLO 205 colon 112% | DU-145 prostate 91.8% | K-562 leukemia 94.4% | MALME-3M melanoma 90.4% | MDA-MB-231 breast 76.2% | RXF 393 renal 99.2% | SF-268 CNS 94.8% | SF-295 CNS 101% | SF-539 CNS 86.4% | UACC-257 melanoma 99% | M14 melanoma 93%

COc1cc2nc(-c3ccc(C(F)(F)F)cc3)cc(OCCCN3CCOCC3)c2cc1OC
active: NCI-H226 lung -10.5% | SF-295 CNS -50.1% | UACC-257 melanoma -16.2% | M14 melanoma -56%
inactive: NCI-H23 lung 56.5% | NCI-H322M lung 57.2% | HOP-62 NSCLC 51.9% | NCI-H460 lung 18.5% | HOP-92 NSCLC 11.2% | NCI-H522 lung 14.6% | 786-0 renal 21.5% | COLO 205 colon 20% | DU-145 prostate 41.5% | K-562 leukemia 11.5% | MALME-3M melanoma 45.2% | MDA-MB-231 breast 22.1% | RXF 393 renal 14.5% | SF-268 CNS 56.1% | SF-539 CNS 46%

COc1ccc(OC)c(CCn2cncc2-c2c[nH]c3ccccc23)c1
inactive: NCI-H23 lung 55.6% | NCI-H226 lung 68.3% | NCI-H322M lung 82.8% | HOP-62 NSCLC 74.3% | NCI-H460 lung 92% | HOP-92 NSCLC 46.7% | NCI-H522 lung 71% | A549/ATCC NSCLC 90.8% | COLO 205 colon 90.1% | DU-145 prostate 88.4% | K-562 leukemia 42.4% | MALME-3M melanoma 74.5% | MDA-MB-231 breast 72.2% | RXF 393 renal 74.4% | SF-268 CNS 71.1% | SF-295 CNS 71.6% | SF-539 CNS 88.5% | UACC-257 melanoma 80.8% | M14 melanoma 73.3%

CCOc1cccc(-c2nc(N)nc(Nc3ccccc3SSc3ccccc3Nc3nc(N)nc(-c4cccc(OCC)c4)n3)n2)c1
inactive: NCI-H23 lung 43.8% | NCI-H226 lung 68% | NCI-H322M lung 85.1% | NCI-H460 lung 35.6% | HOP-92 NSCLC 97.2% | NCI-H522 lung 90.8% | 786-0 renal 84.9% | COLO 205 colon 109% | DU-145 prostate 83.9% | K-562 leukemia 68.9% | MALME-3M melanoma 97% | MDA-MB-231 breast 51.7% | RXF 393 renal 92.4% | SF-268 CNS 25.1% | SF-539 CNS 93.2% | UACC-257 melanoma 118% | M14 melanoma 69.4%
active: HOP-62 NSCLC -0.309% | SF-295 CNS 5.56%

CCN(CC)c1ccc(C(=O)c2ccccc2)cc1
inactive: NCI-H23 lung 96.4% | NCI-H226 lung 87.9% | NCI-H322M lung 97.9% | HOP-62 NSCLC 91.2% | NCI-H460 lung 104% | HOP-92 NSCLC 89.6% | NCI-H522 lung 87.2% | 786-0 renal 103% | COLO 205 colon 111% | DU-145 prostate 102% | K-562 leukemia 95.2% | MALME-3M melanoma 95.3% | MDA-MB-231 breast 100% | RXF 393 renal 111% | SF-268 CNS 96.9% | SF-295 CNS 101% | SF-539 CNS 97.7% | UACC-257 melanoma 96.1%

CCOC(=O)c1nc2c3ccccc3ccn2c1C(=O)OCC
inactive: NCI-H23 lung 96.9% | NCI-H226 lung 97.2% | NCI-H322M lung 95.1% | HOP-62 NSCLC 102% | NCI-H460 lung 118% | HOP-92 NSCLC 103% | NCI-H522 lung 88.3% | A549/ATCC NSCLC 103% | COLO 205 colon 109% | DU-145 prostate 92.1% | K-562 leukemia 99.1% | MALME-3M melanoma 103% | MDA-MB-231 breast 98.2% | RXF 393 renal 103% | SF-268 CNS 89% | SF-295 CNS 104% | SF-539 CNS 99.9% | UACC-257 melanoma 126% | M14 melanoma 121%

CC(Sc1nc2ccccc2c(=O)n1CCc1ccc(S(N)(=O)=O)cc1)C(=O)Nc1ccc(Cl)cc1 (stereo not drawn)
inactive: NCI-H23 lung 79.5% | NCI-H226 lung 76.6% | NCI-H322M lung 73.4% | HOP-62 NSCLC 84.4% | NCI-H460 lung 94.7% | HOP-92 NSCLC 107% | NCI-H522 lung 56.3% | 786-0 renal 80.2% | COLO 205 colon 106% | DU-145 prostate 99.4% | K-562 leukemia 60.4% | MALME-3M melanoma 89.7% | MDA-MB-231 breast 82.6% | RXF 393 renal 72.4% | SF-268 CNS 74.7% | SF-295 CNS 83.8% | SF-539 CNS 90.8% | UACC-257 melanoma 90.2% | M14 melanoma 105%

Source: PubChem BioAssay (NCI)
